Measured values taken from PubChem BioAssay (EPA / NIEHS).
“And” between values parts separate entries of the source, which are not always exact repeats. Equal entries are not always repeated. Records with an inconclusive call do not appear. The source made the active and inactive calls. Rule for the calls, unless noted: active = hit-call score of the fitted dose curve at least 0.9, where 1 is the maximum; inactive = score below 0.9.

Legend:
[1] = CCTE_Shafer_MEA_dev_burst_rate: CCTE's Neural Network Formation Assay for Burst Rate, Shafer Lab (AID 2284042)
Procedure, shortened: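 Cells plated, treated day 0; recorded DIV 5, 7, 9, 12; fed and re-treated DIV 5, 9. Endpoint: bursts per recording time, active-electrode well mean, trapezoidal AUC, fitted in decreasing direction against DMSO baseline.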

[2] = CCTE_Shafer_MEA_dev_bursting_electrodes_number: CCTE's Neural Network Formation Assay for Number of Bursting Electrodes, Shafer Lab (AID 2284043; active = hit-call score of the fitted dose curve at least 0.9, where 1 is the maximum;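 for AC50: potency is for loss of bursting electrodes relative to DMSO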)
Procedure, shortened: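 Primary rat cortical neurons were cultured on PEI-coated 48-well MEA plates (16 electrodes/well) and exposed from plating through day 12, with compound renewed at feeds on DIV 5 and 9. Electrodes bursting ≥1 per 2 min were counted on DIV 5, 7, 9, 12; trapezoidal AUC taken.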

[3] = CCTE_Shafer_MEA_dev_burst_duration_mean: CCTE's Neural Network Formation Assay for Mean Burst Duration, Shafer Lab (AID 2284045)
Procedure, shortened: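 Primary rat cortical neurons on PEI-coated 16-electrode MEA wells, exposed from plating through day 12 with compound renewed at DIV 5 and 9; spontaneous activity recorded days 5, 7, 9, 12. Well-mean burst duration collapsed as trapezoidal AUC, fitted for loss versus DMSO.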

[4] = CCTE_Shafer_MEA_dev_interburst_interval_mean: CCTE's Neural Network Formation Assay for Mean Interburst Interval, Shafer Lab (AID 2284046);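 note: well-mean interburst interval of bursting electrodes as AUC over four recording days; curve fitted for decrease in interburst interval relative to DMSO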
Procedure, shortened: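 Developing rat cortical networks on 48-well MEAs receive compound from the day of plating. Burst intervals from each active electrode are averaged per well, and AUC over the recording days is fitted in the negative direction against DMSO.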

[5] = CCTE_Shafer_MEA_dev_inter_network_spike_interval_mean: CCTE's Neural Network Formation Assay for Mean Inter-network Spike Interval, Shafer Lab (AID 2284047)
Procedure, shortened: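 Rat cortical cultures, 1.5 x 10^5 cells/well on 48-well MEA plates; continuous exposure days 0–12, medium and compound refreshed DIV 5, 9. Mean time between consecutive network-spike peaks; AUC across DIV 5/7/9/12; DMSO baseline, negative fitting direction.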

[6] = CCTE_Shafer_MEA_dev_network_spike_number: CCTE's Neural Network Formation Assay for Number of Network Spikes, Shafer Lab (AID 2284048);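 note: synchronized bursts across electrodes counted on days 5 7 9 12 and integrated as AUC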
Procedure, shortened: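 Primary rat cortical neurons were seeded at 1.5 x 10^5 cells/well on PEI-coated 16-electrode MEA wells with laminin, exposed from plating day 0, compound renewed at DIV 5 and 9. Network spikes were recorded on days 5, 7, 9, 12 and summarized as trapezoidal AUC versus DMSO.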

[7] = CCTE_Shafer_MEA_dev_network_spike_peak: CCTE's Neural Network Formation Assay for Mean Number of Electrodes in Network Spike, Shafer Lab (AID 2284049);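 for AC50: fitted for loss of signal meaning fewer electrodes in network spikes than DMSO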
Procedure, shortened: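 Continuous 12-day exposure of rat cortical cultures, starting at plating, on MEA plates. Endpoint: electrodes participating in network-spike peaks, AUC across DIV 5–12, DMSO as negative control.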

[8] = CCTE_Shafer_MEA_dev_spike_duration_mean: CCTE's Neural Network Formation Assay for Mean Spike Duration, Shafer Lab (AID 2284051);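 note: mean network spike duration pooled as area under curve over DIV 5 to 12 recordings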;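 for AC50: potency for a decrease in mean network spike duration versus DMSO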
Procedure, shortened: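 Readout is the average length of network spikes, clustered firing across electrodes, summed over DIV 5, 7, 9 and 12 as area under the curve. Neurons from rat cortex developed networks on MEA plates under continuous 12-day exposure.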

[9] = CCTE_Shafer_MEA_dev_network_spike_duration_std: CCTE's Neural Network Formation Assay for Standard Deviation of Network Spike Duration, Shafer Lab (AID 2284052);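 note: area under curve of spike duration SD across recording days 5 to 12; hits are decreases in network spike duration SD versus DMSO vehicle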
Procedure, shortened: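 Read-out is the trapezoidal area-under-the-curve across recordings made on days 5, 7, 9 and 12, fitted in the negative direction against DMSO baseline. Neurons were primary rat cortical cells treated from day 0, with treatment renewed at each feed.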

[10] = CCTE_Shafer_MEA_dev_per_network_spike_spike_number_mean: CCTE's Neural Network Formation Assay for Mean Number of Spikes in a Network Spike, Shafer Lab (AID 2284053);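 for AC50: fitted as decrease in spikes per network spike relative to DMSO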
Procedure, shortened: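 Continuous twelve-day exposure of developing rat cortical networks grown over 16 microelectrodes per well; spontaneous firing is captured at four time points, and the per-network-spike spike number is integrated over development by trapezoidal AUC.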

[11] = CCTE_Shafer_MEA_dev_LDH: CCTE's Lactate Dehydrogenase Assay for Cytotoxicity in the Neural Network Formation Assay, Shafer Lab (AID 2284068; active = hit-call score of the fitted dose curve at least 0.9, where 1 is the maximum;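 note: exposure for twelve days from plating with re-dosing on DIV 5 and 9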)
Procedure, shortened: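 Cytotoxicity companion to network-formation recordings: rat cortical neurons received compound over 12 days of development, re-dosed at DIV 5 and 9 feeds. Viability was inferred from LDH enzyme activity relative to DMSO.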

[12] = CCTE_Shafer_MEA_dev_AB: CCTE's Alamar Blue Assay for Cytotoxicity in the Neural Network Formation Assay, Shafer Lab (AID 2284083; active = hit-call score of the fitted dose curve at least 0.9, where 1 is the maximum;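 note: twelve days of exposure from plating with re-dosing on DIV 5 and 9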)
Procedure, shortened: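 Fluorescent resazurin reduction serves as the viability read-out, with DMSO as negative control and baseline. Cells were primary rat cortical neurons grown on MEA plates and dosed from day 0 to day 12, treatment renewed on DIV 5 and 9.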

[13] = CCTE_Shafer_MEA_dev_mutual_information_norm: CCTE's Neural Network Formation Assay for Mutual Information Normalization, Shafer Lab (AID 2284091);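 for AC50: mutual information between electrodes summarised as area under curve across four recording days; potency is for a decrease in mutual information relative to DMSO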
Procedure, shortened: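 Rat cortical cultures, 48-well MEA, continuous exposure DIV 0–12 with full media/compound change DIV 5 and 9. Readout: inter-electrode mutual information, AxIS adaptive spike detection; AUC across DIV 5/7/9/12 recordings; DMSO baseline, negative fitting direction.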

[14] = CCTE_Shafer_MEA_acute_LDH: CCTE's Lactate Dehydrogenase Assay for Cytotoxicity in the Neural Acute Assay, Shafer Lab (AID 2284086; active = hit-call score of the fitted dose curve at least 0.9, where 1 is the maximum;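 note: active means LDH release rises above DMSO vehicle level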)
Procedure, shortened: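 Primary rat cortical neurons on 48-well MEA plates, treated on day 13 or 15 post-plating. After the 40-min recording with compound, medium LDH release was read by absorbance at 490 nm. Gain of signal was fitted against DMSO negative control.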

[15] = CCTE_Shafer_MEA_acute_AB: CCTE's Alamar Blue Assay for Cytotoxicity in the Neural Acute Assay, Shafer Lab (AID 2284069; active = hit-call score of the fitted dose curve at least 0.9, where 1 is the maximum;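 note: active compounds lower the viability signal compared with DMSO wells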)
Procedure, shortened: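 Metabolic activity in chemically exposed rat cortical neurons (MEA cultures, day 13/15 post-plating) measured via CellTiter Blue resazurin reduction, 544/590 nm fluorescence; fitted relative to DMSO, with signal loss indicating reduced viability.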

DIO2 (gene 1734) = assay: CCTE_GLTED_hDIO2: CCTE's human Deiodinase 2 (DIO2) Inhibition Assay, Great Lakes Toxicology and Ecology Division (GLTED) Lab (AID 2284050; active = hit-call score of the fitted dose curve at least 0.9, where 1 is the maximum)
Procedure, shortened: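 Cell-free human DIO2 enzyme was incubated with test chemical for 3 h; iodide liberated from substrate was then quantified by the Sandell-Kolthoff reaction (absorbance), run in triplicate. Loss of signal versus DMSO baseline indicated inhibition.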

DIO3 (gene 1735) = assay: CCTE_GLTED_hDIO3: CCTE's human Deiodinase 3 (DIO3) Inhibition Assay, Great Lakes Toxicology and Ecology Division (GLTED) Lab (AID 2284055; active = hit-call score of the fitted dose curve at least 0.9, where 1 is the maximum;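 note: potency is for inhibition seen as loss of released iodide signal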)
Procedure, shortened: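 Cell-free assay with human DIO3 enzyme produced by adenovirus expression; enzyme incubated with test chemical for 3 hours. Liberated iodide then measured by Sandell-Kolthoff absorbance; loss of signal versus DMSO baseline indicates inhibition, run in triplicate.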

[16] = UKN5_HCS_SBAD2_cell_viability: Viability Assessment in the University of Konstanz (UKN) Leist Lab Neurite Outgrowth Assay in human iPSC-derived immature Dorsal Root Ganglia Neurons (UKN5) (AID 2284056)
Procedure, shortened: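 iPSC-derived immature peripheral neurons (SBAD2) seeded on Matrigel with CHIR99021, SU5402 and DAPT, dosed 1 h later for 24 h. Viability from Hoechst H-33342 and calcein-AM live staining, high-content imaging; bidirectional fit versus DMSO.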

[17] = UKN5_HCS_SBAD2_neurite_outgrowth: University of Konstanz (UKN) Leist Lab Neurite Outgrowth Assay in human iPSC-derived immature Dorsal Root Ganglia Neurons (UKN5) (AID 2284070); conditions: actives raise or lower the signal
Procedure, shortened: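 Human iPSC-derived immature DRG neurons (SBAD2) on Matrigel with CHIR99021 (1.5 uM), SU5402 (5 uM), DAPT (5 uM); compounds added 1 h post-seeding for 24 h. Calcein-AM neurite area imaged; bidirectional fit vs DMSO.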

CCOP(=S)(OCC)Oc1ccc([N+](=O)[O-])cc1
outcome [1]: inactive
outcome [2]: inactive
outcome [3]: inactive
outcome [4]: inactive
outcome [5]: inactive
outcome [6]: inactive
outcome [7]: inactive
outcome [8]: inactive
outcome [9]: inactive
outcome [10]: inactive
outcome [11]: inactive
outcome [12]: inactive
outcome [13]: inactive

CCOP(=O)(OCC)Oc1cc(C)nc(C(C)C)n1
outcome [1]: inactive
outcome [2]: inactive
outcome [3]: inactive
outcome [4]: inactive
outcome [5]: inactive
outcome [6]: inactive
outcome [7]: inactive
outcome [8]: inactive
outcome [9]: inactive
outcome [10]: inactive
outcome [11]: inactive
outcome [12]: inactive
outcome [13]: inactive

CN1COCN(Cc2cnc(Cl)s2)C1=N[N+](=O)[O-]
outcome [1]: inactive
outcome [2]: inactive
outcome [3]: inactive
outcome [4]: inactive
outcome [5]: inactive
outcome [6]: inactive
outcome [7]: inactive
outcome [8]: inactive
outcome [9]: inactive
outcome [10]: inactive
outcome [11]: inactive
outcome [14]: inactive
outcome [13]: inactive

Nc1c(Cl)cc([N+](=O)[O-])cc1Cl
outcome [15]: inactive
AC50 [14]: 0.0105 µM (active)

CCc1cccc(CC)c1N(COC)C(=O)CCl
AC50 (DIO2 (gene 1734)): 61.1 µM (active)
AC50 (DIO3 (gene 1735)): 52.3 µM (active)

CCCSP(=O)(OCC)SCCC
outcome [1]: inactive
AC50 [2]: 24.9 µM (active) and 22.7 µM (active)
outcome [3]: inactive
outcome [4]: inactive
outcome [5]: inactive
outcome [6]: inactive
AC50 [7]: 50 µM (active) and 29.9 µM (active)
AC50 [8]: 36.2 µM (active) and 27.2 µM (active)
outcome [9]: inactive
AC50 [10]: 15.8 µM (active) and 27.3 µM (active)
AC50 [11]: 15.7 µM (active) and 15.4 µM (active)
AC50 [12]: 20.6 µM (active) and 18.7 µM (active)
AC50 [13]: 9.23 µM (active) and 14.7 µM (active)

CCc1cnc(C2=NC(C)(C(C)C)C(=O)N2)c(C(=O)O)c1 (stereo not given)
outcome [15]: inactive

CCCOCC(=Nc1ccc(Cl)cc1C(F)(F)F)n1ccnc1
AC50 (DIO2 (gene 1734)): 2.92 µM (active)
AC50 (DIO3 (gene 1735)): 2.38 µM (active)
outcome [15]: inactive
outcome [14]: inactive

CC(COc1ccc(Oc2ccccc2)cc1)Oc1ccccn1 (stereo not given)
outcome [15]: inactive

CCOP(=S)(OCC)Oc1ccc2c(C)c(Cl)c(=O)oc2c1
outcome [1]: inactive
AC50 [2]: 50 µM (active)
outcome [3]: inactive
outcome [4]: inactive
outcome [5]: inactive
outcome [6]: inactive
AC50 [7]: 50 µM (active)
outcome [9]: inactive
AC50 [10]: 24.4 µM (active)
AC50 [11]: 76.4 µM (active)
outcome [15]: inactive
AC50 [12]: 78.4 µM (active)
outcome [14]: inactive
AC50 [13]: 21.9 µM (active)

CCCSP(=O)(OCC)Oc1ccc(Br)cc1Cl (stereo not given)
outcome [1]: inactive
outcome [2]: inactive
outcome [3]: inactive
outcome [4]: inactive
outcome [5]: inactive
outcome [6]: inactive
outcome [7]: inactive
outcome [8]: inactive
outcome [9]: inactive
outcome [10]: inactive
AC50 [11]: 1.79 µM (active)
outcome [12]: inactive
outcome [13]: inactive

CCOC(=O)CC(SP(=O)(OC)OC)C(=O)OCC (stereo not given)
outcome [1]: inactive
outcome [3]: inactive
outcome [4]: inactive
outcome [5]: inactive
outcome [6]: inactive
outcome [7]: inactive
outcome [8]: inactive
outcome [9]: inactive
outcome [10]: inactive
outcome [16]: inactive
outcome [11]: inactive
outcome [15]: inactive
outcome [17]: inactive
outcome [13]: inactive

FC(F)C(F)(F)OCC(Cn1cncn1)c1ccc(Cl)cc1Cl (stereo not given)
outcome [15]: inactive

S=C1NCCN1
outcome [1]: inactive
outcome [2]: inactive
outcome [3]: inactive
outcome [4]: inactive
outcome [5]: inactive
outcome [6]: inactive
outcome [7]: inactive
AC50 [8]: 5.64 µM (active)
outcome [9]: inactive
outcome [10]: inactive
outcome [11]: inactive
outcome [12]: inactive
outcome [13]: inactive

N#CSCSC#N
outcome [15]: inactive
outcome [14]: inactive

CCNc1nc(Cl)nc(NC(C)(C)C#N)n1
outcome (DIO2 (gene 1734)): inactive
AC50 (DIO3 (gene 1735)): 21.5 µM (active)

CN(C)NC(=O)CCC(=O)O
outcome [15]: inactive

COc1cc(OC)nc(Sc2cccc(Cl)c2C(=O)O)n1
outcome [15]: inactive
outcome [14]: inactive

CCOP(=O)(SC(C)CC)N1CCSC1=O (stereo not given)
outcome [1]: inactive
outcome [3]: inactive
outcome [4]: inactive
outcome [5]: inactive
outcome [6]: inactive
outcome [7]: inactive
outcome [8]: inactive
outcome [9]: inactive
outcome [10]: inactive
AC50 [11]: 50 µM (active)
outcome [13]: inactive
